Molecules are shown by their SMILES. The panel holds about 83,000 compounds, 20% with a hit somewhere; the sample as a whole holds those more often.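 The test compound was applied at a single concentration to cells in 96-well plates for 48 hours, and percent growth was recorded.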 Values without a mark were called inactive. Activity calls are given as the source filed them. Rule for the calls: active = growth percent below 10; inactive = the rest.

Assay in all cases: NCI-60 one-dose screen, 48 h (100 = growth as untreated, 0 = no growth, -100 = all killed)
What all share (details): 10 µM unless noted

For assay [1], the system named is DU-145 prostate.
Assay [2] deals with K-562 leukemia.
Assay [3] concerns MALME-3M melanoma.
Assay [4] deals with MDA-MB-231 breast.
Assay [5] concerns RXF 393 renal.
The subject of assay [6] is SF-268 CNS.
The subject of assay [7] is SF-295 CNS.
Assay [8] deals with SF-539 CNS.
Assay [9] relates to UACC-257 melanoma.
Assay [10] relates to M14 melanoma.
The subject of assay [11] is HCT-15 colon.
Assay [12] has as its system HT29 colon.
The test system of assay [13] is SNB-75 CNS.
Assay [14] concerns SNB-19 CNS.
Assay [15] deals with U251 CNS.
Assay [16] relates to PC-3 prostate.
Assay [17] concerns SK-MEL-5 melanoma.
Assay [18] relates to UACC-62 melanoma.
The test system of assay [19] is LOX IMVI melanoma.
The test system of assay [20] is SK-MEL-28 melanoma.

`N#Cc1c(N)n(C2OC(CO)C(O)C2O)c2ncnc(N)c12` (stereo not given): the growth in [1] was -9.06% (active); in assay [2], -28.6% (active); in assay [3], -25.7% (active); in assay [4] it was 14.3%; in assay [5], -77.1% (active); in [6], -18.8% (active). The growth in assay [7] was 4.21% (active); in assay [8], -53.1% (active); in assay [9], -37.8% (active); in assay [10], -52% (active); in assay [11] it was -4.45% (active); in assay [12], 2.5% (active). Further, the growth is -37.5% (active) in assay [13]; 5.99% (active) in assay [14]; 15.2% in assay [15]; -13.5% (active) in assay [16]; -33.4% (active) in assay [17]; -49.6% (active) in assay [18]. For the same compound, the values for the growth in [19] and in assay [20] were -52.4% (active) and -60.9% (active), respectively.
As for `CCCCN(CCCC)CCCN=c1nc2c(c(N)n1-c1ccccc1)c(=S)n(-c1ccccc1)c(=S)n2-c1ccccc1`, the growth was -100% (active) in assay [1]; -90.3% (active) in [2]; -91.5% (active) in assay [3]; -89.1% (active) in [4]; -67.7% (active) in [5]; -94% (active) in assay [6]. Also, the growth in [7] is -100% (active); in assay [8], -97.7% (active); in assay [9], -73.1% (active); in [10], -86.3% (active); in [11] it was -73.3% (active); in assay [12] it was -63.3% (active). Besides, the growth is -94.2% (active) in assay [13]; -87.4% (active) in assay [14]; -100% (active) in [15]; -70.8% (active) in [16]; -100% (active) in assay [17]; -99.4% (active) in assay [18]. For the same compound, the growth in [19] is -89.7% (active); in assay [20] it was -100% (active).
In the case of `O=c1[nH]c2cc(Cl)c(Cl)cc2o1`, the growth in [1] is 113%; in assay [2], 102%; in assay [3] it was 117%; in assay [4], 100%; in [5], 135%; in assay [6], 103%. Also, the growth is 55.9% in assay [7]; 105% in [8]; 114% in [9]; 105% in [10]; 101% in [11]; 112% in assay [12]. The growth in [13] was 92.5%; in [14], 109%; in [15] it was 95.1%; in [16], 64.6%; in [17], 115%; in assay [18] it was 92.8%. The values for the growth in [19] and in [20] were 99.4% and 116%, respectively.
For `Nc1nc2c(c3ncccc13)C(c1ccccc1)Cc1ncccc1-2` (stereo not given), the growth in [1] is 103%; in [2] it was 27.1%; in assay [3], 76.1%; in assay [4], 65.9%; in assay [5], 99.3%; in [6] it was 86.4%. Also, the growth in assay [7] was 67.4%; in assay [8], 78.1%; in assay [9], 93.1%; in assay [10], 44.8%; in assay [11] it was 46.1%; in [12], 56.9%. Further, the growth in [13] is 71.2%; in assay [14], 91.8%; in assay [15], 72.2%; in [16], 73.9%; in assay [17], 53.1%; in assay [18], 59.4%. Also, the growth in assay [19] was 70.9%; in assay [20] it was 83.5%.
`Oc1ccc(Nc2ncnc3c2sc2ncccc23)cc1`: the growth in assay [1] was 17.2%; in [2], 38.2%; in assay [3], 60.6%; in assay [4], 64.4%; in assay [5] it was 35.3%; in assay [6], 23.7%. For the same compound, the growth was 15.1% in [7]; 5.87% (active) in assay [8]; 36.4% in assay [9]; -19% (active) in assay [10]; 50.9% in [11]; 43.4% in assay [12]. Moreover, the growth in [13] is 40.9%; in [14], 27.6%; in assay [15] it was 24.4%; in assay [16], 47.4%; in assay [17] it was 27.7%; in assay [18], 3.13% (active). Also, the growth in assay [19] is 8.47% (active); in assay [20], 65.7%.
`O=[N+]([O-])c1cc(F)c2cccnc2c1O`: the growth in assay [1] is 121%; in assay [2], 109%; in assay [3], 103%; in assay [4], 99.5%; in assay [5], 148%; in assay [6] it was 106%. The growth in [7] was 110%; in [8] it was 91%; in [9] it was 115%; in [10] it was 88.5%; in assay [11] it was 92.1%; in assay [12], 111%. Further, the growth in assay [13] was 86%; in [14] it was 93%; in assay [15] it was 91.9%; in assay [16], 96.6%; in assay [17] it was 90.2%; in assay [18], 92.9%. Besides, the growth is 84.7% in assay [19] and 135% in assay [20].
As to `[Ag].[Ag].[NH-]S(=O)(=O)c1ccc(N=Nc2cc(N=Nc3ccc(S([NH-])(=O)=O)cc3)c3c(NC(=O)C(Cl)Cl)cccc3c2OC(=O)C(Cl)Cl)cc1.[c-]1nccs1.[c-]1nccs1`, the growth was 70.1% in assay [1]; 83.8% in assay [2]; 67.4% in assay [3]; 49.5% in assay [4]; 71.5% in [5]; 78.6% in [6]. Further, the growth in assay [7] is 81.6%; in assay [8], 95.7%; in assay [9], 82.4%; in assay [10], 97.4%; in assay [11], 79%; in assay [12], 76.2%. The growth is 51.3% in assay [13]; 80.7% in assay [14]; 75.2% in [15]; 48.2% in [16]; 35.6% in [17]; 91.8% in assay [18]. The growth was 78.7% in assay [19] and 89.1% in assay [20].
Take `CCCOC(=O)C1c2cc3c(cc2CC(C)C1C(=O)OCCC)OCO3` (stereo not given): the growth in [1] was 112%; in assay [2] it was 99.6%; in assay [3] it was 104%; in assay [4], 90%; in assay [5], 93.3%; in [6], 106%. Moreover, the growth in [7] was 83%; in assay [8], 122%; in assay [9], 76.9%; in [10], 100%; in [11] it was 108%; in assay [12] it was 72%. Also, the growth in [13] was 85.6%; in assay [14] it was 98.9%; in assay [15], 95.2%; in [16], 82.9%; in assay [17] it was 92.4%; in assay [18] it was 75.4%. For the same compound, the results for the growth in assay [19] and in [20] were 65.4% and 103%, respectively.

For the origin of these results see PubChem BioAssay (NCI).
